Bioassay records as filed in PubChem BioAssay.
PAFAH1B2 FP inh = inhibitors of human PAFAH1B2; AID 492953; inhibition, % at 3.39 µM; hit rate 1.2% among 340,000; recombinant PAFAH1B2, FP-rhodamine activity probe, fluorescence polarization;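 active = inhibition above the mean of all tested compounds plus 3 SD, cut at about 24% in these data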;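 note: 0% = enzyme with DMSO and 100% = wells lacking PAFAH1B2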
Target sequence (P68402 whole entry, looked up): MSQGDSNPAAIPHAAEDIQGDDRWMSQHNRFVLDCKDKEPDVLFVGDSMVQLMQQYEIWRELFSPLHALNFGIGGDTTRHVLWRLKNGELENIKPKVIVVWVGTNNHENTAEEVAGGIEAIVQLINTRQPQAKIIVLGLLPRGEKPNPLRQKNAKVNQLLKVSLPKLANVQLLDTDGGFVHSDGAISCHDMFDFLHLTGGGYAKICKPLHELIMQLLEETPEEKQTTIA
PAFAH2 inh = inhibitors of human PAFAH2 | recombinant PAFAH2, FP-rhodamine activity probe, fluorescence polarization | inhibition, % at 3.39 µM | hit rate 0.99% among 340,000 | AID 492956;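 active = inhibition above the mean over all tested compounds plus 3 SD, cut at about 30% in these data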;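 note: inhibitors block probe labeling of enzyme so polarization drops; 0% = enzyme with DMSO and 100% = wells lacking PAFAH2 protein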
Fam108B counter = blocks mouse Fam108B hydrolase in RBBP9 counter-screen. recombinant Fam108B, FP-Rh probe fluorescence polarization. inhibition, % at 9.51 µM. hit rate 0.33% among 300,000. AID 1947;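 active = inhibition above the screen mean inhibition plus 3 SD, computed separately per campaign, cut at about 18% in these data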;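 note: inhibitors lower polarization as less probe binds the enzyme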
PME-1 inh = blocks human protein phosphatase methylesterase 1. hit rate 0.53% among 320,000. inhibition, % at 5.9 µM. recombinant PME-1, FP-Rh probe fluorescence polarization. Q9Y570;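 active = inhibition above the campaign mean of all compounds plus 3 SD, cut at about 26% in these data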;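 note: competitive labeling of PME-1 active site by serine hydrolase directed probe; 0% = PME-1 with DMSO and 100% = wells lacking PME-1 enzyme; inhibitors block probe labeling so polarization falls and inhibition rises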
PAFAH1B3 FP inh = inhibitors of human PAFAH1B3 | Q15102 | recombinant PAFAH1B3, FP-rhodamine probe, fluorescence polarization | inhibition, % at 3.39 µM | hit rate 0.28% among 340,000 | AID 492972;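 active = inhibition above the screen-wide average of all tested compounds plus 3 SD, cut at about 25% in these data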;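 note: 0% = enzyme with DMSO only and 100% = wells lacking PAFAH1B3 protein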
pPAFAH inh = pPAFAH (human) enzyme inhibition | hit rate 1.5% among 330,000 | Q13093 | inhibition, % at 3.39 µM | recombinant pPAFAH, FP-rhodamine probe fluorescence polarization | AID 463082;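 active = inhibition above the mean inhibition across the screen plus 3 SD, cut at about 25% in these data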;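 note: inhibitors block binding of the rhodamine activity-based probe so polarization drops; 0% = enzyme with DMSO and 100% = wells lacking pPAFAH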
Target sequence (Q13093 whole entry, looked up): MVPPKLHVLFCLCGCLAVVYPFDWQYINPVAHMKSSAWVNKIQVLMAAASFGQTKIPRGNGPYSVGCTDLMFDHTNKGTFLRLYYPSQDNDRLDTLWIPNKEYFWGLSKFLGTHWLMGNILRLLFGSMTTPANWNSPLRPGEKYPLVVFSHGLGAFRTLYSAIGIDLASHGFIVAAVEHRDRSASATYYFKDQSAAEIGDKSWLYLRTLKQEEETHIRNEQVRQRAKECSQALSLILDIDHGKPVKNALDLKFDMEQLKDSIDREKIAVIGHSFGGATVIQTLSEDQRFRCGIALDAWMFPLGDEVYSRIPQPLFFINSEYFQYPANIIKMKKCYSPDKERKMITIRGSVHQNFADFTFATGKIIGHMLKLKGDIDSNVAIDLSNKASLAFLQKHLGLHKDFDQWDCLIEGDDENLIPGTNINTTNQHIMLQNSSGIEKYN
* hit, by the source's call; . = not tested or not shown. Sampled rows, rich in hits. Any-hit rate of the full collection: about 2.8%.

SMILES	PAFAH1B2 FP inh	PAFAH2 inh	Fam108B counter	PME-1 inh	PAFAH1B3 FP inh	pPAFAH inh
COc1ccc(NC(=O)C23CC4CC(CC(Cl)(C4)C2)C3)cc1S(=O)(=O)N1CCOCC1	27.0*	1.5	.	.	6.7	6.7
COc1ccc(N2CC(C(=O)Nc3c(C(N)=O)oc4ccccc34)CC2=O)cc1 (stereo not drawn)	5.4	2.7	-0.1	-0.8	4.8	3.5
Cc1ccc(NS(=O)(=O)c2ccc(C(=O)N3CCN(S(=O)(=O)c4ccccc4)CC3)cc2)cc1	4.3	0.9	5.2	6.1	-1.6	19.3
Cc1ccc(CCN2CC(C(=O)NC3CCCCC3)CC2=O)cc1 (stereo not drawn)	6.4	-0.4	-0.5	5.3	3.5	2.5
CC(Sc1ccc(Cl)cc1)C(=O)NCc1ccc2c(c1)OCO2 (stereo not drawn)	24.3*	-14.5	0.8	1.2	5.7	1.4
N#C/C(=C\c1ccc(O)c(O)c1)C(=O)N1CCCC1	6.6	5.2	0.4	-2.8	10.9	7.6
Cc1cc(O)c(NC(=S)NC(=O)c2ccc(-c3ccc(Cl)cc3)o2)cc1C	-0.2	-1.9	1.3	38.6*	-2.4	10.1
Nc1ccccc1Nc1nc2ccccc2[nH]1	0.6	6.2	3.5	1.9	14.2	3.3
CC(OC(=O)CNS(=O)(=O)c1ccc(C#N)cc1)C(=O)Nc1cccc(C#N)c1 (stereo not drawn)	9.5	1.8	0.7	2.2	3.9	2.4
CCCC1(c2ccsc2)NC(=O)NC1=O (stereo not drawn)	-0.9	2.9	.	.	7.1	.
Cc1cn(CC(=O)N[C@H](CO)Cc2c[nH]c3ccccc23)c(=O)[nH]c1=O	3.3	-3.7	.	.	5.7	.
COc1cccc(CSc2nc3sc(C)c(C)c3c(=O)n2Cc2ccco2)c1	-0.5	-2.4	-8.2	-3.5	6.7	25.8*
COc1ccc(C2Nc3ccccc3C(=O)N2NS(C)(=O)=O)cc1 (stereo not drawn)	-1.5	3.0	5.1	0.2	8.0	3.4
CN(c1ccc(Cl)cc1)c1cc(=O)n(C)c2ccccc12	29.3*	-3.6	-0.7	-8.7	1.2	1.5
CCCCCCCCCCNC(=O)CCn1[nH]c(=O)c2ccccc2c1=O	60.9*	22.3	2.9	-0.9	8.1	30.5*
CCCCC(=O)N/N=C/c1ccc(-c2ccc([N+](=O)[O-])cc2)o1	3.4	7.6	0.5	4.1	-1.8	8.0
O=C(COC(=O)C1CC1)Nc1ccc(Oc2ccccc2)cc1	5.3	90.8*	-3.4	5.5	7.2	27.0*
Cc1nc2ccc(S(=O)(=O)NCC(=O)NCc3ccc4c(c3)OCO4)cc2s1	6.0	12.7	6.7	1.4	4.4	5.5
COc1ccc(NS(=O)(=O)c2cccc(C(=O)N3CCCCCCC3)c2)cc1	8.0	5.2	.	-4.3	9.1	33.9*
N/C(=N\OC(=O)CCCc1ccccc1)c1cccc([N+](=O)[O-])c1	25.7*	-4.2	-0.4	-2.4	4.4	0.7
COc1cc2c(cc1OC)C(c1cc(Br)ccc1F)N(C(=O)CCl)CC2 (stereo not drawn)	6.2	14.9	-4.9	31.2*	1.2	0.6
O=C(N/N=C/c1ccc(O)c(O)c1)NC12CC3CC(CC(C3)C1)C2	15.8	17.7	1.0	0.8	1.3	15.5
NC(=O)C1(N2CCCCC2)CCN(C(=S)Nc2ccc(F)c(Cl)c2)CC1	1.6	-0.5	-5.5	-10.9	12.3	-2.3
CCCCCC(O)(c1ccc(OC)cc1)C(CN1CCOCC1)c1ccccc1 (stereo not drawn)	9.2	-5.1	-2.8	-6.1	6.4	4.1
O=C(NCC(c1ccco1)N1CCCC1)c1cccc(S(=O)(=O)Nc2ccc(Br)cc2)c1 (stereo not drawn)	4.5	2.9	-1.7	-2.2	6.1	28.1*
SMILES	PAFAH1B2 FP inh	PAFAH2 inh	Fam108B counter	PME-1 inh	PAFAH1B3 FP inh	pPAFAH inh
CC1CNC(=S)N(c2ccccc2)C1=O (stereo not drawn)	2.5	9.3	.	.	7.8	.
Cc1ccccc1C(=O)c1cccn1CC(=O)NCc1ccc(Cl)cc1	30.6*	5.7	-5.6	-5.5	10.1	1.1
CC(=O)NCC1CCN(C(=O)C2CCC(=O)N(CCc3cccc(F)c3)C2)CC1 (stereo not drawn)	5.9	-1.9	2.9	1.5	2.5	4.4
COc1ccc(NS(=O)(=O)c2ccc(OC)c(NC(=O)CCC3CCCC3)c2)cc1	1.2	-4.8	2.4	-4.5	-0.5	27.1*
CN(C)S(=O)(=O)c1ccc(Cl)c(NC(=O)COC(=O)CCC2CCCCC2)c1	5.4	37.7*	.	.	1.6	25.2*
COc1ccc(/C(N)=N/OC(=O)CSc2ccccc2)cc1	29.3*	7.8	-1.3	2.3	8.8	5.0
CC(Oc1cc2oc(=O)c3c(c2cc1Cl)CCCC3)C(=O)NCCN1CCOCC1 (stereo not drawn)	-0.2	-4.2	-3.1	-0.6	7.3	-2.7
COc1ccc(NC(=O)Nc2cccc3c2O[C@H](CN(C)C(=O)NC(C)C)[C@@H](C)CN([C@H](C)CO)C3=O)cc1	-2.7	-10.1	.	.	15.0	3.9
Cc1nnsc1C(=O)N/N=C/c1ccccc1	2.0	1.0	-2.2	0.9	0.4	-4.0
COc1ccc(NS(=O)(=O)c2cccc(C(=O)NCC(c3ccco3)N3CCCC3)c2)cc1 (stereo not drawn)	2.0	-4.0	0.3	-0.6	1.9	17.5
Nc1cc(S(=O)(=O)Nc2ccccc2Cl)ccc1N1CCOCC1	0.6	6.8	-2.6	1.3	11.1	3.7
Cc1ccc(NC(=O)COC(=O)CC2CCCC2)cc1Cl	-3.6	67.6*	0.9	-3.8	6.6	18.0
S=c1[nH]c(-c2ccccc2)cn1/N=C/c1cccc2ccccc12	7.0	-5.2	16.9	28.3*	18.3	1.4
O=C(NCC1CCCO1)C(=O)N/N=C/c1ccc(OCc2ccccc2Cl)cc1 (stereo not drawn)	3.4	4.6	-1.6	-6.5	6.0	29.7*
O=C(Nc1nc2cc3c(cc2s1)OCO3)C1CC1	5.4	7.9	1.2	0.1	7.2	3.6
CCN(c1ccccc1)S(=O)(=O)c1cccc(C(=O)NCC(c2ccco2)N2CCCCC2)c1 (stereo not drawn)	5.3	4.0	.	.	-2.3	.
O=C1C=C(Nc2cccc3cccnc23)c2ccccc2C1=O	3.9	29.6	9.0	9.5	15.2	33.6*
N#CCC(=O)Nc1ccc(C(=O)NCCC(c2ccccc2)c2ccccc2)cc1	-7.0	-13.2	-7.1	12.8	-8.7	34.4*
C[C@H](OC(=O)NCc1ccc(C(F)(F)F)cc1)[C@@H]1O[C@@]2(C)CCC[C@@H]1O2	25.0*	0.2	.	-0.9	-0.7	-1.6
O=C(CN1CCC(c2nc3ccccc3s2)CC1)N1CCCCC1	4.2	-0.4	-0.7	-0.2	5.2	2.7
CN(CC(=O)Nc1ccc(F)c(F)c1F)C(=O)C1CCCO1 (stereo not drawn)	1.4	0.5	3.1	2.6	2.9	-1.1
Cc1c(NC(=O)COC(=O)C2CC3C=CC2C3)c(=O)n(-c2ccccc2)n1C (stereo not drawn)	1.3	-2.8	7.3	4.1	12.4	2.0
CCOC(=O)C/C(C)=N\Nc1nc(-c2ccccc2)cs1	0.9	3.3	4.6	-2.1	4.1	25.7*
COc1ccc(NS(=O)(=O)c2cccc(C(=O)OCC(=O)c3c(N)n(C)c(=O)n(C)c3=O)c2)cc1	1.9	8.7	.	.	1.6	29.2*
COc1ccc(NS(=O)(=O)c2cccc(C(=O)N3CCN(C(=O)c4ccco4)CC3)c2)cc1	-0.7	-3.1	.	.	-2.7	5.2
